Pf gamet viab = kills late stage P. falciparum gametocytes | P. falciparum stage V gametocytes, ATP luminescence, 24 h | inhibition, % at 10.9 µM | hit rate 0.065% among 150,000 | AID 743093;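 active = inhibition above the mean plus 3 SD of compounds within the control limits, set per campaign, cut at about 38% in these data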;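 note: 0% = DMSO wells and 100% = medium only without gametocytes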
S1P4 ag = agonists of human S1P4 receptor | hit rate 0.35% among 220,000 | activation, % at 4.98 µM | AID 1509 | O95977 | S1P4-expressing cell line, agonist reporter assay; in the data active = activation above about 11%;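 note: 0% = DMSO vehicle and 100% = reference agonist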
PGE2 EP2 inh = EP2 receptor (human) inhibition. P43116. C6 glioma cells expressing human EP2, cAMP TR-FRET; cells stimulated with saturating PGE2. inhibition, % at 25 µM. hit rate 0.52% among 260,000. AID 1422;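 active = percent inhibition above 40 after rounding to a whole number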;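 note: rat C6 glioma host cells with rolipram phosphodiesterase inhibitor present; the protocol text gives 20 µM as final concentration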
Target sequence (P43116 whole entry, looked up): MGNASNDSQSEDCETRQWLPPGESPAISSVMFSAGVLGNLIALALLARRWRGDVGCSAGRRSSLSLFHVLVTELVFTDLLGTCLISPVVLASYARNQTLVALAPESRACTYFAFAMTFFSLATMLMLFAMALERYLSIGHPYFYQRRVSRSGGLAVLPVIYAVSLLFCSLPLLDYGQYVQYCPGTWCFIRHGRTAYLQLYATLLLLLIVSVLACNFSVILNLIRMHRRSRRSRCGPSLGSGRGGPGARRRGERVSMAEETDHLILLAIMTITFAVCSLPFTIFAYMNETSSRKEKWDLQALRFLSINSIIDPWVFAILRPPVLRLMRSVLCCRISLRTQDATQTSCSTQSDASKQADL
EP2 mod = EP2 receptor (human) modulation | P43116 | hit rate 0.83% among 260,000 | EP2-expressing cells, cAMP HTRF FRET, PGE2 co-stimulation | induction, % at 25 µM;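 active = compounds whose cAMP rise, as percent of the full-agonist control response, exceeds 60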;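 note: rat C6 glioma line stably carrying human EP2 under a CMV promoter; the protocol text gives 20 µM as final concentration; 100% = response of wells given 1 µM PGE2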
S1P3 antagonist = S1P3 (human) receptor antagonism | CHO S1P3 NFAT-BLA reporter, FRET fluorescence, antagonist mode | hit rate 0.27% among 170,000 | Q99500 | inhibition, % at 4.98 µM | AID 485;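 active = inhibition above the plate cutoff, the mean inhibition of test wells on that plate plus 3 SD, cut at about 28% in these data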;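 note: cells challenged with S1P at its EC80 of 0.8 µM; blue over green emission ratio from cleaved BLA substrate after 4 h stimulation; 0% = S1P-stimulated wells and 100% = unstimulated DMSO-only wells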
S1P4 antag = human S1P4 receptor antagonism; S1P4-expressing cells, antagonist mode, reporter read-out; inhibition, % at 4.98 µM; O95977; hit rate 0.26% among 220,000; in the data active = inhibition above about 29%;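 note: 0% = wells stimulated with agonist and 100% = vehicle wells without agonist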
The depositor's hits bear a star; · = no result shown. Most compounds without a hit are left out; they make up all but 1.9% or so of the library.

SMILES | Pf gamet viab | S1P4 ag | PGE2 EP2 inh | EP2 mod | S1P3 antagonist | S1P4 antag
c1ccc(Nc2nc(NCc3ccco3)c3ccccc3n2)cc1 | -6.4 | 0.6 | 61.5* | -46.1 | 13.5 | 1.1
CCOc1cc(/C=C/c2nc(O)c([N+](=O)[O-])c(=O)[nH]2)ccc1OCc1cccc(C)c1 | · | · | 8.0 | 27.4 | · | ·
Cc1cc(S(=O)(=O)N(Cc2ccco2)Cc2ccccc2Cl)ccc1-n1cnnn1 | · | · | 19.6 | -75.4 | · | ·
CCN(c1ccccc1)S(=O)(=O)c1ccc(Cl)c(NC(=O)Nc2ccc(Cl)cc2C#N)c1 | 5.4 | -0.1 | 2.9 | 60.6* | 14.5 | -3.0
CCSCC1COC(c2cccn2Cc2ccc(C)cc2)=N1 (stereo not drawn) | · | -0.8 | 8.8 | 26.5 | -33.3 | -3.0
OC[C@@H]1O[C@H](N2CCN([C@@H]3O[C@H](CO)[C@@H](O)[C@H](O)[C@H]3O)CC2)[C@@H](O)[C@H](O)[C@H]1O | · | · | 49.0* | 15.4 | · | ·
c1coc(C2OCC3(CO2)COC(c2ccco2)OC3)c1 (stereo not drawn) | 10.8 | 0.3 | 54.2* | 32.8 | -10.5 | -5.8
CCOC(=O)c1c(NC(=O)COC(=O)Cn2cnc3ccccc32)sc(C)c1C | · | 0.1 | 22.2 | -9.2 | 0.9 | -1.2
CC(CC(=O)O)n1cncn1 (stereo not drawn) | · | · | 13.2 | -19.5 | · | ·
COc1ccc2cc1Oc1ccc(cc1)C[C@H]1c3cc(c(OC)cc3CCN1C)Oc1c(OC)c(OC)cc3c1[C@@H](C2)N(C)CC3 | 1.6 | · | 59.5* | -12.2 | · | ·
COC(=O)c1sc2nc3c(c(-c4cccs4)c2c1N)CCCC3 | -2.5 | 0.9 | 10.0 | 64.2* | 0.2 | 9.0
CCOc1cc(C)nc(NCc2ccccc2)n1 | · | 1.1 | 3.1 | 63.3* | · | -0.9
C=CCCCN(Cc1ccccc1)S(=O)(=O)c1ccccc1Br | -16.7 | · | 6.1 | 60.6* | · | ·
O=C(CSc1ncnc2sc3c(c12)CCCC3)OCc1ccccc1 | · | · | 8.4 | 62.4* | · | ·
C=CCOCCN1C(=O)C2C3C=CC(C2C1=O)C1C2C(=O)N(CCOCC=C)C(=O)C2C31 (stereo not drawn) | 2.9 | -2.9 | 1.3 | 4.2 | -5.3 | -1.5
O=C(Nc1ccc(Cl)c(C(F)(F)F)c1)NC1CC2CCCC(C1)N2Cc1ccccc1 (stereo not drawn) | · | 0.9 | 50.8* | -122.6 | -3.5 | -9.2
CN(C)c1ccc(NC(=O)CSc2ncn[nH]2)cc1 | · | · | 7.9 | -31.6 | · | ·
Cc1ccc(-c2nc(C(Cl)Cl)c3ccccc3n2)cc1 | -2.6 | 1.3 | 9.7 | 61.5* | -3.1 | 6.4
COc1ccc(OCCCC(=O)Nc2cccc(C(C)=O)c2)cc1 | · | -1.7 | 51.3* | -6.3 | 5.6 | 2.1
Cc1cc(OC2CCCCC2)nc(NCc2ccccc2)n1 | -15.4 | 9.9 | 6.8 | 66.0* | -7.6 | 11.3
O=C(CSc1nc2ccc(Cl)cc2[nH]1)Nc1ccc(Br)cc1 | · | · | 7.2 | -13.7 | · | ·
O=C1CCCC(=O)C1CS(=O)(=O)c1ccccc1 | 38.7* | 1.1 | 7.1 | 11.1 | -7.0 | -3.1
Cc1nonc1CC(=O)N1CCCC1c1nc2ccccc2[nH]1 (stereo not drawn) | · | · | · | 4.5 | · | ·
C[N@@+]1(CC[N@+]2(C)CCC[C@@H]2c2cccnc2)CCC[C@@H]1c1cccnc1 | · | · | 47.3* | 25.5 | · | ·
Cc1cc2ccccc2c[n+]1CC(O)C[n+]1cc2ccccc2cc1C | · | · | 54.6* | 18.1 | · | ·
SMILES | Pf gamet viab | S1P4 ag | PGE2 EP2 inh | EP2 mod | S1P3 antagonist | S1P4 antag
Cc1cccc(/C=N/NC(=O)NC2CCCCC2)c1 | 16.9 | 1.2 | 5.5 | 62.7* | -20.8 | -14.2
CCOc1ncccc1C(=O)Nc1ncc(C)s1 | 7.5 | -1.2 | 3.3 | 4.9 | 5.0 | -17.7
O=C(O)c1c2c(c(O)c3c1CN(C1CCCCC1)CO3)OCN(C1CCCCC1)C2 | · | · | 60.6* | -3.8 | · | ·
O=c1c(O)c(-c2ccccc2)oc2ccccc12 | · | · | 112.1* | -22.1 | · | ·
CCN(c1cccc2ccccc12)S(=O)(=O)c1ccc(Cl)nc1 | 1.8 | 1.5 | 3.3 | 64.8* | 1.6 | 6.4
OCCOCCN1CCN(C(c2ccccc2)c2ccc(Cl)cc2)CC1 (stereo not drawn) | · | 2.6 | 19.6 | 14.6 | 12.3 | -12.0
COc1cc(CCc2ccc3c(c2)OCO3)oc(=O)c1 | · | · | 16.5 | 63.4* | · | ·
Cc1nc2c(c(=O)[nH]1)CCN(Cc1cccc3cccnc13)C2 | · | · | 3.1 | -19.2 | · | ·
Cc1ccc(/C=C2\SC(=S)N(CCC(=O)NNS(=O)(=O)c3ccccc3)C2=O)cc1 | · | -0.3 | 9.3 | 64.5* | 23.8 | 9.0

Compound activity deposited in PubChem BioAssay by several laboratories.
